# Reference: publication PMC7819943, “Rice protein-binding microarrays: a tool to detect cis-acting elements near promoter regions in rice”
# The full ranking holds about 68,000 sequences; the median of “fluorescence intensity (a.u.)” is about 9,100, and the highest 2% start at about 16,000. For the sample, the highest values were picked, then their nearest neighbours and some sequences at random.
# Target: OsWRKY34 (Oryza sativa, UniProt Q0JBA9 1-250)
# Experiment: protein-binding microarray (RPBM); PBS, 2% BSA, 51.3 ng/ul salmon testes DNA, 50 uM zinc acetate, 200 nM TF, 25 C, 1 h; high values mean tight binding
# Conditions: protein: recombinant; tags: N-terminal polyhistidine and DsRed monomer fusion (pET32a); label: CyDye5-dUTP incorporated in the synthesized complementary strand; 3' TTTTT single-stranded linker to array surface; dsDNA, one strand shown
# Outline: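 Ni–NTA purification followed expression in E. coli BL21-CodonPlus of transcription factors fused N-terminally to a polyhistidine tag and DsRed. At 200 nM in PBS with 2% BSA, salmon testes DNA and 50 µM zinc acetate, the protein was incubated for 1 h at 25 °C with a custom Agilent array that had been primer-extended with Cy5-dUTP and blocked with 2% BSA. After washing, the array was read on an Axon 4000B scanner. The binding signal is per-feature fluorescence intensity in arbitrary units.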
# OsWRKY34, sequence (Q0JBA9 entry or part of it): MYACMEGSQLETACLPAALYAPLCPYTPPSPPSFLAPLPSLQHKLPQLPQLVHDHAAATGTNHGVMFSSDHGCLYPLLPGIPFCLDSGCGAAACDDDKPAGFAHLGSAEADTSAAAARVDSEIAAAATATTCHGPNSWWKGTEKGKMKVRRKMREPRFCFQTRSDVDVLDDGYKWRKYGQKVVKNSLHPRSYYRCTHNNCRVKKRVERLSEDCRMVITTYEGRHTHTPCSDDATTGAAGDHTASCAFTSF
row,Sequence,binding signal
1,GAGTACTCGTCCGGGGTTTTTAACTTTTTGCCACTTTTAACGGAGTCACCTAGTGCAG,9100 fluorescence intensity (a.u.)
2,CAGTCTGTCTTGGTCTCTTTGTTCAGTCATGGTCTCTCTTCGGAGTCACCTAGTGCAG,19000 fluorescence intensity (a.u.)
3,ACTTTTCGCTTTTTATATTTGCATAATTTTTTTCAATAAGCGGAGTCACCTAGTGCAG,8150 fluorescence intensity (a.u.)
4,TTGACTTTTTATTAACGTTTGACCATTTGTTTTATTTAAACGGAGTCACCTAGTGCAG,12000 fluorescence intensity (a.u.)
5,GCTGTTGACTTTCGACCTACGTTTGACCATTCGTTTTATTCGGAGTCACCTAGTGCAG,20600 fluorescence intensity (a.u.)
6,TTAAATAAGACAAATGGTCAAACATGTGCTAAAAAGTCAACGGAGTCACCTAGTGCAG,10600 fluorescence intensity (a.u.)
7,CACAACTATTTCTACTTTTATCATTCCTACCTTTTCTAATCGGAGTCACCTAGTGCAG,8180 fluorescence intensity (a.u.)
8,GTAACCCTAATTTCAGAAACTAAACACAGTCACGTAAGAACGGAGTCACCTAGTGCAG,65500 fluorescence intensity (a.u.)
9,GGGGTGTTTGGTTGAGGGGTGGGTGGGATGGATTGGTCCTCGGAGTCACCTAGTGCAG,32300 fluorescence intensity (a.u.)
10,GCACAAAACCCTCGAGCACCGCCCGCCGCTATATAACAACCGGAGTCACCTAGTGCAG,9960 fluorescence intensity (a.u.)
11,ATGTTTGTTTGGTTGACTGCACTTGGTCCGACGGATGAAACGGAGTCACCTAGTGCAG,8720 fluorescence intensity (a.u.)
12,TTTTAATGTATGACGCCGTTGACTTTTTATACGTTTGACCCGGAGTCACCTAGTGCAG,32200 fluorescence intensity (a.u.)
13,CATTTATCTATTTATCTATCTATATATATTATATTATATTCGGAGTCACCTAGTGCAG,8560 fluorescence intensity (a.u.)
14,AATGTTTGACGCCGTTGACTTTTTAGCACATGTTGACCGTCGGAGTCACCTAGTGCAG,42200 fluorescence intensity (a.u.)
15,ATTTAAAATAGTTTGACTTTGACCAAAGTCAAAACATCTTCGGAGTCACCTAGTGCAG,13500 fluorescence intensity (a.u.)
16,AATACCAAGTTTATTTCTCACCTGCATTTTAGATTCTCATCGGAGTCACCTAGTGCAG,9050 fluorescence intensity (a.u.)
17,TGACGCCGTTGACTTTTTATCTAATGTTTGACTATTCGTCCGGAGTCACCTAGTGCAG,43500 fluorescence intensity (a.u.)
18,ACTACTTCCTCTGTTTCTAAATATTTGACGACGTTGATTTCGGAGTCACCTAGTGCAG,8050 fluorescence intensity (a.u.)
19,GTCCCGGGCACCGACCACGATCCGTTCCCGCCACACAAACCGGAGTCACCTAGTGCAG,8080 fluorescence intensity (a.u.)
20,TGGTGTTTGGTTGGAGGGACTAAAGTAGGGCTAAACTTTACGGAGTCACCTAGTGCAG,8870 fluorescence intensity (a.u.)
21,TCGTGCGTGCGTGTTTAATTGTCAACCCATACACAACTTGCGGAGTCACCTAGTGCAG,8510 fluorescence intensity (a.u.)

row,Sequence,binding signal
1,CTTTCTTTTTCCTTCTCTCTCTCTTTTCTTTCTTTTCTTTCGGAGTCACCTAGTGCAG,13600 fluorescence intensity (a.u.)
2,AGGGATAGATTGGCTTAGGGGCGGGTGGGTCTAGAGATTTCGGAGTCACCTAGTGCAG,27000 fluorescence intensity (a.u.)
3,GGGGTGACATTTCAATTGTTTTTCTCTTATATTTGTAATCCGGAGTCACCTAGTGCAG,20100 fluorescence intensity (a.u.)
4,GCCAATTTTTTCTCCTCACATCTATTTTACCCTATTATTCCGGAGTCACCTAGTGCAG,8390 fluorescence intensity (a.u.)
5,CGTGCATCCGCTGCGCTGTGCTGCCATTTCTCTTCAGCTTCGGAGTCACCTAGTGCAG,10600 fluorescence intensity (a.u.)
6,GCGCTACTTCGCTCGACCACCCGCCCGCCTTCCACTGCCACGGAGTCACCTAGTGCAG,8550 fluorescence intensity (a.u.)
7,TAGCAACTCCGTTCTTTTTCTTCTTTTCTCTCACTCACTCCGGAGTCACCTAGTGCAG,8360 fluorescence intensity (a.u.)
8,CCGCCCTTAGACAGGCCCCGCCTCCGCCTCCGCGCCCACCCGGAGTCACCTAGTGCAG,27800 fluorescence intensity (a.u.)
9,CGTCGCCGCCGCCGGCGTCTTCTCCACCTCCTCCGCGCCGCGGAGTCACCTAGTGCAG,8030 fluorescence intensity (a.u.)
10,TGCCTGTAGTGGCGGTTGGGGATGCGGATAAGGCGAGGGGCGGAGTCACCTAGTGCAG,14500 fluorescence intensity (a.u.)
11,GTTGGTTGGCTGTTCCTTGCTTTCATCCAGCTAGCTACTGCGGAGTCACCTAGTGCAG,10500 fluorescence intensity (a.u.)
12,AGGGAGGCGTAGGTTGTGGTCGTTGTTGCGGTTTGGAGTTCGGAGTCACCTAGTGCAG,8250 fluorescence intensity (a.u.)
13,GGCCACGCCCGCCTCCGCGATCGTCCTCGCCGGCGACTGCCGGAGTCACCTAGTGCAG,8410 fluorescence intensity (a.u.)
14,CTAAAATTTCCTTATGTTTTCTTCTTCTTCTAGTTATGTGCGGAGTCACCTAGTGCAG,8800 fluorescence intensity (a.u.)
15,GTTATTCAAAACTATAGTTATCTTCCGCCTATTTTTTTATCGGAGTCACCTAGTGCAG,10600 fluorescence intensity (a.u.)
16,ATCTGTCAGTGCCACATCACCACCACACAACCGCAAAGAACGGAGTCACCTAGTGCAG,9250 fluorescence intensity (a.u.)
17,CTCGATTCTTCTGCAGCTGGGCGGGAGGGGAGGCGTGGCGCGGAGTCACCTAGTGCAG,18300 fluorescence intensity (a.u.)
18,TTTGACCAACCGAAACTCGACGGCCCACCCACCAACCACCCGGAGTCACCTAGTGCAG,9420 fluorescence intensity (a.u.)
19,TATATCTCGTGGTTTGTGGGTTCTTTTCACTTGTTCAGTGCGGAGTCACCTAGTGCAG,14000 fluorescence intensity (a.u.)
20,CTCTCTTTCTCTTCCATTTCTTGAAACTTGTATGGAGGTTCGGAGTCACCTAGTGCAG,9410 fluorescence intensity (a.u.)
21,GCTGTTCCATGCTCCACAACCCCGGGTCATTGACCCAATCCGGAGTCACCTAGTGCAG,16700 fluorescence intensity (a.u.)

row,Sequence,binding signal
1,GCTCCGACTCCCTGTTTCCTGGTCCTCTTTTACACCGGCTCGGAGTCACCTAGTGCAG,15100 fluorescence intensity (a.u.)
2,GTTACCCCGATTAGTTAGTTTATGTTGTACATGCTGTTGACGGAGTCACCTAGTGCAG,11000 fluorescence intensity (a.u.)
3,GAGGGAGTATTATCTTCTGAACATATGTTTGACCATTGGACGGAGTCACCTAGTGCAG,8940 fluorescence intensity (a.u.)
4,AGTCAGTGACATCTATCTTTTCATCGATGTGTCTATTGCCCGGAGTCACCTAGTGCAG,8640 fluorescence intensity (a.u.)
5,CAGCCACCTCTCCATCTTCTGTCCGTTCACCTCTCCGTAACGGAGTCACCTAGTGCAG,12600 fluorescence intensity (a.u.)
6,TATACCTCTCTCTCTCTCTCTCTCTCTCTCTCTCTCTCTTCGGAGTCACCTAGTGCAG,8280 fluorescence intensity (a.u.)
7,TGCCAGCACAAATCTCGAAGCACATCCAATGATCCAAGACCGGAGTCACCTAGTGCAG,9540 fluorescence intensity (a.u.)
8,CTCTCTTTTCCTTTTCTAATTTTAGATTTTATTTTATTTTCGGAGTCACCTAGTGCAG,8600 fluorescence intensity (a.u.)
9,CACGATGATTGTTGCTGCACCATAGTCTCCATGTGTGTACCGGAGTCACCTAGTGCAG,8410 fluorescence intensity (a.u.)
10,TTATAAACTTGGTCAAACTTAATAAAGTTTGACTAGAAAACGGAGTCACCTAGTGCAG,8320 fluorescence intensity (a.u.)
11,TGCGGGATGGCTGGTTGGTGTGCGTGTGCTTCGGTGCGTTCGGAGTCACCTAGTGCAG,10400 fluorescence intensity (a.u.)
12,ATCAAACCACTTCCATCTCTCAATTCTCAAGCACACACACCGGAGTCACCTAGTGCAG,8310 fluorescence intensity (a.u.)
13,CTCGTCGTCTCCTCCGCTCCTTGCGCCATCTCGCGGCTGACGGAGTCACCTAGTGCAG,11500 fluorescence intensity (a.u.)
14,GGGCTTATTTTTTTTTTTTAACTTTGTTATGCTCTAGAAACGGAGTCACCTAGTGCAG,20100 fluorescence intensity (a.u.)
15,CCCATTATTTTTTATACCTTTATTTATCTTCTGTGTTTTTCGGAGTCACCTAGTGCAG,13500 fluorescence intensity (a.u.)
16,GCTTGGGGTGGAATCGCGTGGACAGCGTGGGCCTCAGTCACGGAGTCACCTAGTGCAG,12000 fluorescence intensity (a.u.)
17,ACCTCGTACCTCGCCGCTGTTCCGTTCCGTGCTCTGTGTCCGGAGTCACCTAGTGCAG,18700 fluorescence intensity (a.u.)
18,GAGTGTAACGGGTGGGGTGGTTTGGAAGGTGATGAGGTATCGGAGTCACCTAGTGCAG,11300 fluorescence intensity (a.u.)
19,ATGTCTGTATCTGTTATTGTTTCTATTGTGTCTGATCCAACGGAGTCACCTAGTGCAG,8980 fluorescence intensity (a.u.)
20,TCCATGGATATTTTGTCTCTTCTGCTTGATCACTAGGCCCCGGAGTCACCTAGTGCAG,10100 fluorescence intensity (a.u.)
21,AAATTTTGACTCCTTCAGTTAATGATTTTCGTATACAAATCGGAGTCACCTAGTGCAG,8180 fluorescence intensity (a.u.)

row,Sequence,binding signal
1,CAAAACAGAAGAGCCAGGTTAGTTTAGTTGGTCATATTCACGGAGTCACCTAGTGCAG,8310 fluorescence intensity (a.u.)
2,AGCGATACTCTACTGCTACCTTGTCCCAACATGCTGGGCTCGGAGTCACCTAGTGCAG,8260 fluorescence intensity (a.u.)
3,ACTAGGGTTCTCTTCTCACTCCATCGCTAGCGGCGGCTCACGGAGTCACCTAGTGCAG,8340 fluorescence intensity (a.u.)
4,TCCGTCCCTGCAGTCACCTTATTGGTCAAATTTTAAATATCGGAGTCACCTAGTGCAG,13400 fluorescence intensity (a.u.)
5,AATGTGACCAAGCCAACTTAACTTATTATACTTCTTAGTTCGGAGTCACCTAGTGCAG,8680 fluorescence intensity (a.u.)
6,CAGCGACGGTGGGGAGGTGGGCGTGGGCGGTTGCCGGCGGCGGAGTCACCTAGTGCAG,11200 fluorescence intensity (a.u.)
7,CTCGCTCACTCGGTCAGCTGCACACACACTGCACTTCGGCCGGAGTCACCTAGTGCAG,9820 fluorescence intensity (a.u.)
8,ATGCTGAATTGGGTTGGGCTGGGGAGGAATTATAGACTATCGGAGTCACCTAGTGCAG,17500 fluorescence intensity (a.u.)
9,GATAGGGTTAGGGATGGATAGGGTTTCCTTGAGGGTAGTTCGGAGTCACCTAGTGCAG,16400 fluorescence intensity (a.u.)
10,GATGTGCCAATGGTTTCTTTCTCTTTCTTTCTCTTTAAAACGGAGTCACCTAGTGCAG,8910 fluorescence intensity (a.u.)
11,CTTCTCTTACCTCGGTGGGTGCTTAATGTGCTGGTTTGAACGGAGTCACCTAGTGCAG,8740 fluorescence intensity (a.u.)
12,TTGACCTTTTCTTTGTTGAACGTTGACCGTTCCGTCTTATCGGAGTCACCTAGTGCAG,14300 fluorescence intensity (a.u.)
13,CATTTCTTATTTTGTTTTTGGGCTTTGATGTTTGGTTTCTCGGAGTCACCTAGTGCAG,8740 fluorescence intensity (a.u.)
14,CTTTCTTATTGACTATTTTATTATTTGAGGTCATTTAGGGCGGAGTCACCTAGTGCAG,9310 fluorescence intensity (a.u.)
15,TTCGTCTCCGTTTCGTCTTCTTCTTCTTCTTCTTCTTCGGCGGAGTCACCTAGTGCAG,8790 fluorescence intensity (a.u.)
16,CACGCACCCTCTTTCCCGTGCTTCGTGTGCCCTTCGATCGCGGAGTCACCTAGTGCAG,9430 fluorescence intensity (a.u.)
17,GATTTAGCCAGTATAATTTGGCTTCTTACCTATCCATTTTCGGAGTCACCTAGTGCAG,9130 fluorescence intensity (a.u.)
18,CCATCGTTTCTCCCCGACGCCCTCGCCATCCTCCTCGCCACGGAGTCACCTAGTGCAG,10500 fluorescence intensity (a.u.)
19,TTTTCTTGTTTGATTGACATAATGGGCCCTACATATTTTTCGGAGTCACCTAGTGCAG,8440 fluorescence intensity (a.u.)
20,ACAGCCTATATACACTACTCACTCCGTCTCAGAATATAAGCGGAGTCACCTAGTGCAG,8900 fluorescence intensity (a.u.)
21,TCCTCTCCCACCAATCCTTTGATCCATTCATCCCAACTTCCGGAGTCACCTAGTGCAG,9340 fluorescence intensity (a.u.)
